# Results taken from PubChem BioAssay AID651774 (Broad Institute, 2012).
# Results with a measured potency or affinity are listed apart. Activity calls are given as the source filed them. The rule behind the calls is not given here.
# Assay: HeLa cell viability loss – 24 h, dry powder, cytotoxicity control, dose response (AID 651774)
# Conditions: CellTiter-Glo ATP luminescence; series mostly up to 35 µM; activity change, negative = cytotoxicity: at the top concentration
Structure (SMILES),"activity change, negative = cytotoxicity",outcome
O=C(Cc1ccc(-c2ccccc2)cc1)NCC1CCCC1,9.56% (inactive),
O=C(Cc1ccccn1)NC1CCCC1,-2.32% (inactive),
O=C(Cc1ccc(-c2ccccc2)cc1)NC1CCCCC1,-10.4% (inactive),
c1ccc(CNc2nn[nH]n2)cc1,-14.7% (inactive),
COc1ccc(CC(=O)NC2CCCC2)cc1,-1.46% (inactive),
CCn1nnnc1NCc1ccccc1,0.61% (inactive),
CCN(Cc1ccc(N2CCCC2)cc1)c1nnnn1CC,-1.69% (inactive),
Cn1nnc(NCc2ccc(N3CCCC3)cc2)n1,-6% (inactive),
Cn1nnc(NCc2ccccc2)n1,-9.85% (inactive),
CCn1nnc(NCc2ccc(C(F)(F)F)cc2)n1,-1.34% (inactive),
O=C(Cc1ccc(-c2ccccn2)cc1)NC1CCCC1,-8.44% (inactive),
O=C(Cc1ccc2ccccc2c1)NC1CCCC1,3.82% (inactive),
O=C(Cc1ccc(-c2ccccc2)cc1)N1CCOCC1,6.81% (inactive),
CN1CCN(C(=O)Cc2ccc(-c3ccccc3)cc2)CC1,9.96% (inactive),
CCn1nnnc1NCc1ccc(N2CCCC2)cc1,,inactive
O=C(Cc1cccc(Cl)c1)NC1CCCC1,-1.26% (inactive),
Cc1ccc(CC(=O)NC2CCCC2)cc1,-14.5% (inactive),
CCn1nnc(NCc2ccc(N3CCCC3)cc2)n1,,inactive
O=C(Cc1cccc(C(F)(F)F)c1)NC1CCCC1,-3.06% (inactive),
O=C(Cc1ccccc1F)NC1CCCC1,16% (inactive),
CCCn1nnnc1NCc1ccc(C(C)C)cc1,-5.13% (inactive),
CC(C)n1nnc(NCc2ccc(N3CCCC3)cc2)n1,-7.91% (inactive),
Cn1nnnc1NCc1ccccc1,11.8% (inactive),
O=C(NC1CCCC1)Oc1ccc(-c2ccccc2)cc1,-2.37% (inactive),
CN(C)C(=O)Cc1ccc(-c2ccccc2)cc1,4.1% (inactive),
O=C(O)Cc1ccc(-c2ccccc2)cc1,-10.5% (inactive),
O=C(Cc1ccc(-c2ccccc2)cc1)N1CCCCC1,-10.2% (inactive),
O=C(Cc1ccc(-c2ccccc2)cc1)Nc1ccccc1,-4.47% (inactive),
